Assay outcomes as filed in PubChem BioAssay.
The list is not random: actives were taken first. Their share in the collection is about 2.4%.
TLR9-MyD88 block: inhibitors of TLR9-MyD88 association in cells, primary screen, cell-based, CHO, BLA complementation, fluorescence; Toll-like receptor 9 (Homo sapiens) + Myeloid differentiation primary response protein …; CCF4 FRET ratio; inhibition, % at 4.98 µM; actives 0.21% (n = 340,000);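 active = inhibition above the mean over all tested compounds plus 3 SD, cut at about 21% in these data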;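 also: 0% = DMSO only wells and 100% = clavulanate BLA inhibitor control wells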
TLR4-MyD88 BLA: inhibitors of TLR4-MyD88 association in cells, primary screen, cell-based, HeLa CL3-4, BLA complementation, FRET ratio; inhibition, % at 8.4 µM; Toll-like receptor 4 (Homo sapiens) + Myeloid differentiation primary response protein …; HeLa CL3-4 TLR4/MyD88 BLA complementation; actives 0.18% (n = 200,000); in the data active = inhibition above about 25%;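 also: 0% = vehicle and 100% = reference inhibitor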
Target sequence (O00206 whole entry, looked up): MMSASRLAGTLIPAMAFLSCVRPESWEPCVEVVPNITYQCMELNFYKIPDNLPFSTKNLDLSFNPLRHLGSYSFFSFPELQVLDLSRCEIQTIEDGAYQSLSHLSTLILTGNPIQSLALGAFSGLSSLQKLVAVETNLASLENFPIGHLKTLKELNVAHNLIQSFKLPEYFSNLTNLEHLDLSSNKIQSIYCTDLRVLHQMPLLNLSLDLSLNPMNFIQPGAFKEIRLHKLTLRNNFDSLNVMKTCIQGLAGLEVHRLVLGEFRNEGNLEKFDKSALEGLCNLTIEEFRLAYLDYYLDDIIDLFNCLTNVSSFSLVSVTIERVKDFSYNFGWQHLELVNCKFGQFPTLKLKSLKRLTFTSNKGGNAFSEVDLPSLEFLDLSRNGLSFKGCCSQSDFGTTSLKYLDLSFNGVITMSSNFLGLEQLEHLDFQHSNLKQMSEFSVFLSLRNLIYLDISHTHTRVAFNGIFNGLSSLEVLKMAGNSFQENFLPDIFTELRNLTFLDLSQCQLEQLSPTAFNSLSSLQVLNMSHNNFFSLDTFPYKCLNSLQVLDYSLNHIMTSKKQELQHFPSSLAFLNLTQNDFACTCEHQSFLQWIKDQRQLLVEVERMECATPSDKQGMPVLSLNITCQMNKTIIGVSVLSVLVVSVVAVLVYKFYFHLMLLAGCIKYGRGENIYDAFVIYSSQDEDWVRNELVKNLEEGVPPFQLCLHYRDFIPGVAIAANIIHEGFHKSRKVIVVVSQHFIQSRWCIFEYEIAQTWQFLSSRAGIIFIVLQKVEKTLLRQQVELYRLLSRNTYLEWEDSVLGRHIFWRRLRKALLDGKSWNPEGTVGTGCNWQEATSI
Target sequence (Q99836 whole entry, looked up): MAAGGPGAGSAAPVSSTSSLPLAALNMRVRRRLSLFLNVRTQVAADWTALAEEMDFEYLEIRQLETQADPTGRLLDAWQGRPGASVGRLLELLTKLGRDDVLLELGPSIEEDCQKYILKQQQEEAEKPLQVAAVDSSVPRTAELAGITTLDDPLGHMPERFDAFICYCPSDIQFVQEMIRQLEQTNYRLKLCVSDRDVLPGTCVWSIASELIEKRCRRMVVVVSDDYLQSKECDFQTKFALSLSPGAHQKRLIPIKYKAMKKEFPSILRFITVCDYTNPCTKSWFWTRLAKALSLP
CRFBP-R2 block: antagonists of CRF-BP/CRF-R2 complex, primary screen, cell-based, HEK293, calcium dye fluorescence, uHTS | actives 0.59% (n = 350,000) | inhibition, % at 11.8 µM | CRF-induced calcium fluorescence | AID 588475, 2011;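 active = inhibition of the ligand-induced calcium signal above about 50% at the single tested concentration, limit read from the data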
NOD2 RIPK2 PPI: NOD2-RIPK2 binding disruptors in cells, primary screen, fluorescence, CHO cells, BLA complementation; Receptor-interacting serine/threonine-protein kinase 2 (Homo sapiens), O43353; CCF4 ratio; inhibition, % at 4.98 µM; actives 0.38% (n = 360,000); in the data active = inhibition above about 21%;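 also: 0% = vehicle only and 100% = reference blocker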
m5-HT2A agonist: mouse Htr2a agonists via beta-arrestin recruitment, primary screen, cell-based, luminescence; 5-hydroxytryptamine receptor 2A (Mus musculus), P35363; CHO-K1 mHTR2A beta-arrestin complementation; percent of 30 µM serotonin response; activation, % at 7.6 µM; actives 0.66% (n = 360,000);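 active = activation above a run cutoff, the mean activation of all tested compounds plus 3 SD, cut at about 14% in these data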;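 also: 0% = plate median of compound wells and 100% = 30 µM serotonin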
ABHD5-PLIN5 inh: ABHD5-PLIN5 interaction inhibitors, primary screen, cell lysate, split luciferase complementation, luminescence; Perilipin-5 (Homo sapiens) + 1-acylglycerol-3-phosphate O-acyltransferase ABHD5 (Homo …; Split G. princeps luciferase complementation, 4 h; inhibition, % at 4 µM; actives 0.78% (n = 360,000); AID 602281, 2012;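 active = inhibition above the mean inhibition across every tested compound plus 3 SD, cut at about 22% in these data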;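 also: 0% = DMSO only wells and the 100% control is not disclosed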
ABHD5 PLIN5 conf: ABHD5-PLIN5 interaction inhibitors, confirmation, biochemical, luminescence; shares compounds with ABHD5-PLIN5 inh; inhibition, % at 4 µM; actives 67% (n = 2,200); in the data active = inhibition above about 23%;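 also: 0% = DMSO vehicle wells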
HNF4 split-luc: HNF4 dimerization inhibitors, counter-screen for ABHD5-PLIN5 interaction inhibitor project, biochemical, split-luciferase complementation, luminescence; inhibition, % at 4 µM; AID 651674, 2012; shares compounds with ABHD5-PLIN5 inh; actives 77% (n = 2,200);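 active = mean inhibition across replicate wells exceeding the computed hit threshold, cut at about 13% in these data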;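 also: light from luciferase halves that rejoin when HNF4 fusion proteins dimerize; 0% = DMSO only wells and the 100% control is not given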
* marks the source's active call; other numbers are inactive results.

How did O=C(Nc1ccc2c(c1)OCO2)c1cc(C2CCCCN2C(=O)c2ccc3c(c2)CCO3)on1 (stereo not given) do in these assays?
NOD2 RIPK2 PPI: -7; m5-HT2A agonist: -3; ABHD5-PLIN5 inh: 7

Results for CCCCCCCCN1C(=O)[C@H](CC(=O)NCc2cccc(C(F)(F)F)c2)C[C@@]2(C(=O)OC)CC(C)(C)CC=C12 ?
NOD2 RIPK2 PPI: -3; m5-HT2A agonist: -6; ABHD5-PLIN5 inh: -7

What do the screens show for `C#CCOCCOCCOCCNc1nc(N2CCN(C(=O)CCCCCCCCCCNC(=O)[C@H](CCCCN)n3cc(C)nn3)CC2)nc(N2CCN(C(=O)CCCCCCCCCCNC(=O)[C@@H]([C@H](C)O)n3cc(C)nn3)CC2)n1`?
TLR9-MyD88 block: 0; CRFBP-R2 block: -22; NOD2 RIPK2 PPI: 7; m5-HT2A agonist: 5; ABHD5-PLIN5 inh: 44*; ABHD5 PLIN5 conf: 8; HNF4 split-luc: -4

How did O=C(NCc1cccnc1)/C(=C/c1ccc(-c2cccc(Cl)c2)o1)S(=O)(=O)c1ccccc1 do in these assays?
TLR9-MyD88 block: 4; TLR4-MyD88 BLA: 16; CRFBP-R2 block: -21; NOD2 RIPK2 PPI: -26; m5-HT2A agonist: 6; ABHD5-PLIN5 inh: 48*; ABHD5 PLIN5 conf: 40*; HNF4 split-luc: 39*

How did COc1ccc(CC(=O)N2CCN=C2SC)cc1 do in these assays?
TLR9-MyD88 block: 3; TLR4-MyD88 BLA: -19; CRFBP-R2 block: 24; NOD2 RIPK2 PPI: -6; m5-HT2A agonist: 0; ABHD5-PLIN5 inh: -1

How did CC1(c2ccc([N+](=O)[O-])cc2)Nc2ccccc2S1 (stereo not given) do in these assays?
TLR9-MyD88 block: -5; CRFBP-R2 block: -25; NOD2 RIPK2 PPI: 0; m5-HT2A agonist: 6; ABHD5-PLIN5 inh: 35*; ABHD5 PLIN5 conf: -5; HNF4 split-luc: -9

How did Cc1ccc(NC(=O)c2cc(N3C(=O)C=CC3=O)ccc2N2CCOCC2)cc1 do in these assays?
TLR9-MyD88 block: 19; TLR4-MyD88 BLA: 4; CRFBP-R2 block: 6; NOD2 RIPK2 PPI: -2; m5-HT2A agonist: 2; ABHD5-PLIN5 inh: 29*; ABHD5 PLIN5 conf: 51*; HNF4 split-luc: 98*

How did COC(C/C=C/C(=O)[C@H](C)OCc1ccccc1)OC do in these assays?
TLR9-MyD88 block: -8; CRFBP-R2 block: 29; NOD2 RIPK2 PPI: -7; m5-HT2A agonist: 7; ABHD5-PLIN5 inh: 30*; ABHD5 PLIN5 conf: 55*; HNF4 split-luc: 55*

How did O=C1c2cccc(-c3ccc(C(F)(F)F)cc3)c2C2CC=CCN12 (stereo not given) do in these assays?
NOD2 RIPK2 PPI: -4; m5-HT2A agonist: 0; ABHD5-PLIN5 inh: 5

Results for Cc1cc(C)nc(NS(=O)(=O)c2ccc(NCN3C(=O)c4ccccc4C3=O)cc2)n1 ?
TLR9-MyD88 block: -2; CRFBP-R2 block: 17; NOD2 RIPK2 PPI: 0; m5-HT2A agonist: 12; ABHD5-PLIN5 inh: 27*; ABHD5 PLIN5 conf: 6; HNF4 split-luc: 6

What do the screens show for `C=CC(=O)N1c2ccccc2Sc2ccc(NC(=O)OCC)cc21`?
TLR9-MyD88 block: -5; TLR4-MyD88 BLA: 3; CRFBP-R2 block: 10; NOD2 RIPK2 PPI: -10; m5-HT2A agonist: -6; ABHD5-PLIN5 inh: 30*; ABHD5 PLIN5 conf: 62*; HNF4 split-luc: 29*

What do the screens show for `CSCCC(NC(=O)c1ccccc1)C(=O)OCC(=O)Nc1ccc(C)c(Cl)c1` (stereo not given)?
TLR9-MyD88 block: 4; TLR4-MyD88 BLA: -20; CRFBP-R2 block: -45; NOD2 RIPK2 PPI: 2; m5-HT2A agonist: -4; ABHD5-PLIN5 inh: -9

Results for C#CCN(C[C@@H]1[C@@H](OC(=O)NCC2CCCCC2)[C@@H](OC(=O)NCC2CCCCC2)Cn2c(=O)n(CCCCCC)c(=O)n21)S(=O)(=O)c1ccc(C)cc1 ?
TLR9-MyD88 block: 3; CRFBP-R2 block: 11; NOD2 RIPK2 PPI: 0; m5-HT2A agonist: 8; ABHD5-PLIN5 inh: 1

How did CSc1ccc(CNC(=O)C2(C)CCCN2CC(C)C)cc1 (stereo not given) do in these assays?
NOD2 RIPK2 PPI: -12; m5-HT2A agonist: -2; ABHD5-PLIN5 inh: 1

How did CCCCN1C(=O)/C(=C/C=C2\SCCN2C)SC1=S do in these assays?
TLR9-MyD88 block: -3; TLR4-MyD88 BLA: -1; CRFBP-R2 block: -111; NOD2 RIPK2 PPI: -5; m5-HT2A agonist: -1; ABHD5-PLIN5 inh: 30*; ABHD5 PLIN5 conf: 25*; HNF4 split-luc: 21*

Results for CC(C)N1CCC1(C)C(=O)Nc1ccccc1OC(F)F (stereo not given) ?
NOD2 RIPK2 PPI: -3; m5-HT2A agonist: 4; ABHD5-PLIN5 inh: -2

What do the screens show for `O=C(O)CCc1ccc(-c2ccccc2)o1`?
TLR9-MyD88 block: 2; TLR4-MyD88 BLA: -4; CRFBP-R2 block: -22; NOD2 RIPK2 PPI: 3; m5-HT2A agonist: 2; ABHD5-PLIN5 inh: 38*; ABHD5 PLIN5 conf: 24*; HNF4 split-luc: 48*

Results for O=C(O)[C@H](Cc1ccccc1)N1C(=O)c2c(Cl)c(Cl)c(Cl)c(Cl)c2C1=O ?
TLR9-MyD88 block: -5; CRFBP-R2 block: 14; NOD2 RIPK2 PPI: -5; m5-HT2A agonist: 1; ABHD5-PLIN5 inh: 71*; ABHD5 PLIN5 conf: -7; HNF4 split-luc: 4

What do the screens show for `CCCCOC(=O)c1ccc(Nc2ncnc3nc[nH]c23)cc1`?
TLR9-MyD88 block: 3; TLR4-MyD88 BLA: 6; CRFBP-R2 block: -17; NOD2 RIPK2 PPI: -8; m5-HT2A agonist: -8; ABHD5-PLIN5 inh: 6

How did O=C1/C(=C\c2ccncc2)CCc2ccccc21 do in these assays?
TLR9-MyD88 block: -6; CRFBP-R2 block: 5; NOD2 RIPK2 PPI: 9; m5-HT2A agonist: 2; ABHD5-PLIN5 inh: 32*; ABHD5 PLIN5 conf: 63*; HNF4 split-luc: 60*

What do the screens show for `CCc1cc(=O)oc2cc(OC(=O)CN3C(=O)NC4(CCCC4)C3=O)ccc12`?
TLR9-MyD88 block: -9; CRFBP-R2 block: 7; NOD2 RIPK2 PPI: -11; m5-HT2A agonist: 3; ABHD5-PLIN5 inh: 12

How did N#C/C(=C\c1ccc(N2CCOCC2)cc1)c1ccccc1 do in these assays?
TLR9-MyD88 block: 0; TLR4-MyD88 BLA: -3; CRFBP-R2 block: -47; NOD2 RIPK2 PPI: 1; m5-HT2A agonist: -4; ABHD5-PLIN5 inh: 9

What do the screens show for `Cc1cccc(N2CCN(C(=S)Nc3ccc4nc(N5CCN(C)CC5)cc(C)c4c3)CC2C)c1` (stereo not given)?
TLR9-MyD88 block: 5; TLR4-MyD88 BLA: 11; CRFBP-R2 block: -1; NOD2 RIPK2 PPI: 1; m5-HT2A agonist: 1; ABHD5-PLIN5 inh: 25*; ABHD5 PLIN5 conf: 10; HNF4 split-luc: -4
